# Measurements reported in PubChem BioAssay (NCI).
# Compounds without any hit were thinned out: in the full panel of roughly 83,000, 20% have a hit.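 Compound tested at a single concentration for 48 hours in 96-well plates; a percent growth value below 10 was scored as active.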 Values without a mark were called inactive. Calls of active or inactive are those of the source.
# Experiments:
# Assay in all cases: NCI-60 one-dose screen, 48 h (100 = growth as untreated, 0 = no growth, -100 = all killed)
# Settings in all cases: 10 µM unless noted
# SK-MEL-2 melanoma = tested on: SK-MEL-2 melanoma
# EKVX NSCLC = tested on: EKVX NSCLC
# SN12C renal = tested on: SN12C renal
# UO-31 renal = tested on: UO-31 renal
# TK-10 renal = tested on: TK-10 renal
# ACHN renal = tested on: ACHN renal
# CAKI-1 renal = tested on: CAKI-1 renal
# A498 renal = tested on: A498 renal
# CCRF-CEM leukemia = tested on: CCRF-CEM leukemia
# MOLT-4 leukemia = tested on: MOLT-4 leukemia
Compound,growth (SK-MEL-2 melanoma),growth (EKVX NSCLC),growth (SN12C renal),growth (UO-31 renal),growth (TK-10 renal),growth (ACHN renal),growth (CAKI-1 renal),growth (A498 renal),growth (CCRF-CEM leukemia),growth (MOLT-4 leukemia)
CN(C)CC(=O)Nc1ccc2ncnc(Nc3ccc(Oc4cccc(C(F)(F)F)c4)c(Cl)c3)c2c1,92.1%,28.9%,60%,-3.49% (active),46.9%,23.1%,35.7%,12.1%,48.3%,50.8%
C=C1C(=O)O[C@H]2[C@H]1CC/C(COC(=O)N[C@H]1C[C@H](O[C@H]3C[C@](O)(C(=O)CO)Cc4c(O)c5c(c(O)c43)C(=O)c3c(OC)cccc3C5=O)O[C@@H](C)[C@H]1O)=C\CC[C@@]1(C)O[C@@H]21,85.5%,103%,34.9%,83.1%,64.9%,88.9%,61.7%,70.5%,-18.2% (active),-5.6% (active)
COc1cc2c(c(OC)c1OC)C(=O)CC(c1cccc(NC(=O)c3ccc(Br)cc3)c1)O2 (stereo not given),8.79% (active),74.3%,61.5%,34.9%,61.7%,52.4%,46.2%,36.2%,2.95% (active),-11.5% (active)
OCCOCCN(Cc1ccccn1)Cc1cc(I)cc(I)c1O,87.1%,87.7%,89.8%,42.9%,58.9%,41.2%,23.7%,89.9%,81.9%,86.2%
CCOC(=O)c1cnc2ccccc2c1Cl,109%,103%,102%,95.1%,84.4%,99.4%,94.8%,56.6%,118%,99.9%
COc1ccc2c3c([nH]c2c1)C(=O)c1nc(C)ccc1C3=O,66.7%,53.6%,38.4%,39.6%,109%,35%,51.8%,67.6%,53.2%,7.34% (active)
Cc1ccc(-c2nc3nc(-c4ccc(F)cc4)nc(N4CCNCC4)c3o2)cc1,102%,127%,-48.7% (active),76.7%,-35.8% (active),-95.5% (active),1.35% (active),79.5%,-71% (active),-64.6% (active)
COc1ccc(/C=C2\COc3ccc(O)c(O)c3C2=O)cc1,57.4%,48%,-39.1% (active),-86.3% (active),7.43% (active),-42% (active),2.2% (active),24.4%,7.73% (active),3.83% (active)
C#Cc1ccc(NC(=O)c2ccc(/C=C/C(=O)c3nccn3C)cc2)cc1,-30.4% (active),-75.4% (active),-37.5% (active),-98.8% (active),-2.59% (active),-72.1% (active),-81.6% (active),-70.3% (active),-9.16% (active),-10% (active)
Cn1cc(-c2nonc2-c2c[nH]c3ccc(Br)cc23)c2cc(Br)ccc21,73.9%,33.5%,66.9%,24.4%,39.6%,14.3%,24%,28%,34.4%,25.1%
N#Cc1cccc(NC(=O)c2oc3ccccc3c2-c2cnn(-c3ccccc3)c2)c1,88.1% [50 µM],76.5% [50 µM],78.3% [50 µM],59% [50 µM],88.2% [50 µM],80.6% [50 µM],63.2% [50 µM],89.5% [50 µM],-21.3% [50 µM] (active),-5.03% [50 µM] (active)
CC(C)N1CCN(Cc2ccc3c(NNC(=O)c4ccccc4)nc4cc(F)ccc4n23)CC1,59.6%,18.1%,17.3%,8.43% (active),36.2%,10.8%,12.5%,-15.8% (active),10.8%,11.7%
CCCC(O)Cn1ncc(C(=O)OCC)c1NC(=O)NCc1ccccc1F (stereo not given),74.3%,95.7%,96.8%,74.2%,99.1%,107%,80.1%,90.7%,76.3%,71%
COc1ccc(-c2nc(/C=C3\SC(=NCc4ccccc4)NC3=O)c3ccccn23)cc1,-31.6% (active),58%,-19.7% (active),-47.2% (active),-52.4% (active),-28.3% (active),3.18% (active),-7.6% (active),16.2%,11.1%
COCCNC(=O)c1ccc(-c2nc3ccc4[nH]ncc4c3c3c2CCCC3)cc1,40.2%,45.7%,33%,8.86% (active),38.9%,14.9%,-4.05% (active),-9.26% (active),18.1%,17.8%
CCc1ccc(C(=O)/C=C/C23c4ccccc4C(c4ccccc42)C2C(=O)NC(=O)C23)cc1 (stereo not given),3.45% (active),23.2%,-7.89% (active),22.1%,18%,0.0344% (active),27.5%,5.29% (active),0.462% (active),2.03% (active)
COc1ccccc1NC(=O)Cn1cc(CN2CCN(c3ccnc4cc(Cl)ccc34)CC2)nn1,112%,92.5%,98%,66.8%,102%,95.3%,80.2%,94.8%,-34.8% (active),70.8%
Cc1ccc(Cc2cnc(NC(=O)c3cc(Br)cs3)s2)cc1,26.9%,78.3%,68.7%,71.7%,78.1%,81.9%,53.9%,55.1%,31.8%,36.1%
CC1(C)c2[nH]c3ccccc3c2C[C@]2(C)[C@H]3CC=C4[C@@H]5C[C@@](C)(C(N)=O)CC[C@]5(C)CC[C@@]4(C)[C@]3(C)CC[C@@H]12,80.3%,31.9%,61.8%,47.3%,84.2%,45.7%,57.7%,67.9%,54.7%,51.2%
CC(=O)n1nc(C(=O)OC(C)C)c2cc(C)c(C)cc21,106%,99%,105%,94.4%,98.6%,101%,99.3%,104%,84.7%,84.8%
CC(O)c1cnc(/C=C2\SC(=S)N(Cc3ccccc3)C2=O)s1 (stereo not given),69.1%,98.1%,95.5%,93.5%,-18.5% (active),88.2%,87.8%,104%,18.8%,58.1%
C=C1C(=O)O[C@H]2[C@H]1CC/C(COC(=O)NCc1cc[nH]c1)=C\CC[C@@]1(C)O[C@@H]21,70.5%,61.7%,33.6%,58.3%,44.1%,45.3%,39.1%,104%,-15.9% (active),18.6%
CN(C)C1CCN(Cc2ccc(NC(=O)c3cncc(C#Cc4cnc(N)c5ncccc45)c3)cc2C(F)(F)F)CC1,79.9%,93.5%,93.1%,89.3%,128%,-90.9% (active),78.4%,85.2%,4.13% (active),24.7%
C/C(=N\NC(=O)c1ccccc1O)c1cccc(/C(C)=N/NC(=O)c2ccccc2O)n1,95.2%,30%,55%,38.6%,41%,39.7%,14.5%,71.9%,21.8%,24.5%
COc1ccc(-c2csc(NC(=O)CSc3nc(-c4ccccc4)cc(=O)[nH]3)n2)cc1,59.7%,58.1%,80.3%,65.6%,78.9%,63%,74.7%,64.7%,57.9%,14.4%
Cc1ccc2c(n1)C(=O)c1[nH]c3ccccc3c1C2=O,64.2%,43.7%,36.5%,50.5%,115%,49.2%,56.4%,69.2%,55.9%,35.1%
